We go through 88 compounds from PubChem BioAssay AID1259415 (National Center for Advancing Translational Sciences (NCATS), 2018).

Molecules are shown by their SMILES. Among all 410,000 compounds or so, about 18,000 (4.4%) were called active. About 7% were inconclusive and are not listed. Rule as the data show it: active = activity change below about -60%; inconclusive = no clear call, values can overlap the other calls; inactive = above about -39%. The full list was thinned out, with actives kept by preference.
% is scaled to controls: 0 for no effect and ±100 for the full control effect.

A short description of the assay: qHTS Assay for inhibitors of the human cytomegalovirus (HCMV). The note with it: HFF cells, HCMV-luciferase reporter, 72 h; at 57.5 µM; active compounds read low. From the text:
NCGC Assay Overview: Infection with human cytomegalovirus (HCMV) continues to pose significant threats for pregnant women and immunocompromised hosts. HCMV causes serious morbidity and mortality in transplant recipients, and congenital HCMV is the leading infectious cause of mental retardation and deafness in children. In the 1990s, the annual costs associated with the disease burden of congenital CMV were estimated at around $2 billion. A HCMV vaccine is not available yet and HCMV therapies result in intolerable side effects and emergence of drug resistant viruses. […] Towards this goal we have developed and characterized a luciferase HCMV reporter that was initially used in 96 well plates and then optimized to 1536-well plates for utilization in screening of the MLSMR collection, the NGCG diversity collection and the NCGC Pharmaceutical Collection of approved and investigational drugs.
NCGC Assay Protocol Summary:
This is a cell-based assay for HCMV inhibition in HFFs cells. The screening used 2 compound doses and the HCMV-luciferase at MOI of 1 PFU/cell. Cells were treated and infected with HCMV. At 72 h post infection cell lysates were collected and luciferase activity was determined using the Glomax-Multi + Detection System (Promega, Madison, WI). Data were normalized to the controls for basal activity (buffer only) and known HCMV inhibitors Salinmoycin.
1536-well assay protocol for the assay:
(1) Add 3 ul CMV/HFF cell culture. 1000 cells/well in DMEM nirmal media.
(2) Incubate 16 hr at 37C.
(3) Add 23 nl control compound, 10uM of Salinomycin.
(4) Add 23 nl compounds in DMSO solution.
(5) Add 3 ul CMV suspension. Final 1 puf/ul, Virus stock 2000pfu/ul
(6) Incubate 72 hrs at 37C.
(7) Add 4 ul OneGlo Luc Reagent.
(8) Incubate 5 min at room temperature.
On to `Cc1cccc(N2CCN(C(=O)c3cc4c(=O)oc5ccccc5c4s3)CC2C)c1` (stereo not drawn), for which the activity change, negative = inhibition is 1.15% (inactive). Next, `COc1nc(OC)nc(N(C)CCO)n1`: -12.6% (inactive). On to `COc1cc(C2NC(=O)NC(c3ccccc3)=C2C(C)=O)c(Br)cc1OCC(N)=O` (stereo not drawn), for which the activity change, negative = inhibition was -0.681% (inactive). The same measure for `Cc1ccc(-n2c(SCC(=O)Nc3ncc(Cl)cc3Cl)nc3ccccc32)cc1`: -98.7% (active); for `Cc1cccc(N2CCN(c3c(CN4CCCC4)c(=O)oc4ccccc34)CC2)c1C`: 21.8% (inactive); for `CC(=O)Nc1cc(-c2cccc(CO)c2)cn2c(-c3cccc(C(F)(F)F)c3)cnc12`: 71.5% (inactive). The same measure for `COc1cncc(-c2cnc3sc(NCCc4ccccn4)nn23)c1`: -64.8% (active); for `Cc1c(-c2cccc(NC(=O)C(C)(C)C)c2)nc2ncccn12`: -37.8% (inactive).

As to `Cc1ccc(Nc2ccc3cc(S(=O)(=O)N4CCCCC4)ccc3n2)cc1F`, the activity change, negative = inhibition is -90.2% (active). As to `CC(C)c1ccc(OCC(=O)N(Cc2ccc(N(C)C)cc2)C2CCS(=O)(=O)C2)cc1` (stereo not drawn), the activity change, negative = inhibition is 7.29% (inactive).

Take `O=C(Nc1ccc(-c2nc3cc(NC(=O)c4ccccc4Cl)ccc3o2)cc1)c1ccccc1Cl`: the activity change, negative = inhibition was -35.6% (inactive). The same measure for `Cc1ccc(NC(=O)N[C@H]2CC[C@@]34CCCN3C(=O)CCC[C@H]4C2Cc2ccccc2)cc1` (stereo partly drawn): 26.8% (inactive); for `O=C(Nc1cc(Cl)cc(Cl)c1)c1ccc2c(c1)N(Cc1cccc(Cl)c1)C(=O)c1ccccc1S2=O` (stereo not drawn): 16.5% (inactive); for `Cc1ccccc1NCC(=O)N/N=C\c1ccc([N+](=O)[O-])s1`: -78.2% (active). The same measure for `COc1cc(OC)cc(C(=O)NCCc2csc3nc(-c4ccccc4F)nn23)c1`: -6.5% (inactive); for `CCOC(=O)CSC1=Nc2ccccc2C2=NC(CCC(=O)NCc3ccc(F)cc3)C(=O)N12` (stereo not drawn): -5.13% (inactive); for `Cc1c(Cl)cccc1NC(=O)C1CCCN(C(=O)c2cnn(-c3ccccc3)c2-n2cccc2)C1` (stereo not drawn): -29.6% (inactive). The same measure for `COc1ccccc1N(C)S(=O)(=O)c1ccc(C(=O)N2CCC(C(N)=O)CC2)cc1`: 63.1% (inactive); for `CC(C)Cn1c(-c2ccc(S(=O)(=O)N3CCOCC3)cc2)csc1=Nc1cc(Cl)ccc1Cl`: 0.205% (inactive).

In the case of `O=C(Nc1ccc(OCC(=O)N2CCOCC2)cc1)c1cc(F)c(F)cc1Cl`, the activity change, negative = inhibition is 4.25% (inactive). For `COc1ccc(Cc2nc3ccc(C(=O)NCc4ccccc4C)cc3o2)cc1`, the activity change, negative = inhibition was -89.9% (active).

As to `COc1cc(CN(C(=O)c2ccccc2Br)c2ccccn2)cc(OC)c1OC`, the activity change, negative = inhibition was -1.41% (inactive).

As for `COc1ccc(C)cc1Nc1nc2ccccc2c2nnc(C)n12`, the activity change, negative = inhibition was 18.4% (inactive). The same measure for `CN(C(=O)CC(NC(=O)c1ccccc1)(c1ccccc1)c1ccccc1)c1ccccc1`: -66.2% (active); for `CCCc1cc(=O)oc2c(C)c(O)c(CN3CCCCC3)cc12`: -20.3% (inactive); for `OCCN1CCN(C(=S)c2ccc(-c3ccccc3)cc2)CC1`: -79.4% (active). Next, `O=C(c1ccc(Cl)cc1)n1nc(-c2cccnc2)nc1NCc1ccc(F)cc1`: 4.96% (inactive); `Cc1cc(C)c(OCCN2CC(C)OC(C)C2)c(Br)c1` (stereo not drawn): -20% (inactive); `CCOc1cc2[nH]c(=S)n(Cc3ccc(C(=O)N4CCN(C)CC4)cc3)c(=O)c2cc1OCC`: -95.9% (active). The same measure for `COc1ccc(CCNc2nc3c(-c4cccc(F)c4)nnn3c3ccccc23)cc1OC`: 30.2% (inactive).

In the case of `Cc1ccc(CSc2nc3cccnc3n2Cc2ccc(C(=O)NC3CC3)cc2)cc1`, the activity change, negative = inhibition was 112% (inactive). As to `CCc1ccccc1NC(=S)N(CCN1CCCCCC1)Cc1ccco1`, the activity change, negative = inhibition was 29.5% (inactive).

As to `Oc1c(Cl)cc(Cl)c(Cl)c1Cc1c(O)c(Cl)cc(Cl)c1Cl`, the activity change, negative = inhibition was -95.4% (active). Next, `Cc1cccc(-n2nc3c(c2NC(=O)c2ccc(Br)o2)CSC3)c1C`: 14.4% (inactive); `CC(C)c1ccc(NC(=O)c2ccc3c(O)c(S(=O)(=O)c4ccccc4)c(=O)[nH]c3c2)cc1`: 2.46% (inactive). The same measure for `NC(=O)CSc1nc2c(oc3ccccc32)c(=O)n1Cc1ccccc1`: -22.4% (inactive); for `O=C(CSc1nc2ccccc2o1)N1CCN(c2ccccc2)CC1`: -78.3% (active). Next, `COc1ccc(-c2cnn(C(C)(C)C(=O)Nc3ccccn3)c2)cc1OC`: 25% (inactive). On to `CCOc1ccc(-c2nnc3ccc(SC)nn23)cc1`, for which the activity change, negative = inhibition is -19.6% (inactive). Next, `c1ccc2cc(CCCc3cc4ccccc4cn3)ncc2c1`: -18.2% (inactive); `Cc1cc(C)cc(NS(=O)(=O)c2ccc(-c3cc(C)no3)s2)c1`: 0% (inactive).

In the case of `Cc1cccc(OCCSc2nc3ccccc3n2CC(=O)N2CCCCC2)c1C`, the activity change, negative = inhibition is 0.117% (inactive). Consider `CC(=O)Nc1ccc(Nc2nc3c(S(=O)(=O)c4ccc(C)c(C)c4)nnn3c3ccccc23)cc1`, for which the activity change, negative = inhibition was -35.4% (inactive). The same measure for `CC(=O)Nc1ccc(C(=O)Nc2cccc(S(=O)(=O)NC3=NCCC3)c2)cc1`: -22.7% (inactive).

Regarding `Cc1ccc(NC(=O)Nc2nnc(-c3ccncc3)s2)cc1`, the activity change, negative = inhibition is -99.3% (active). The same measure for `Cn1cc(C(=O)NCc2ccccc2F)cn1`: 3.61% (inactive); for `Cc1cccc(C)c1NC(=O)C1CCCN1C(=O)OC(C)(C)C` (stereo not drawn): -2.93% (inactive). Next, `CCCN(CC(=O)Nc1ccccc1C)C(=O)c1cc(=O)[nH]c2ccccc12`: 42.9% (inactive). The same measure for `Cc1cc(=O)oc(C)c1C(=O)Nc1cnc2ccccc2c1`: 38.4% (inactive); for `CCCS(=O)(=O)c1c(Nc2ccccc2C)sc(C(=O)c2ccccc2)c1N`: 16.8% (inactive); for `CN(C)CCNC(=O)c1cccc(-c2cnc3c(NC=O)cc(-c4cccc(C(F)(F)F)c4)cn23)c1`: -61.3% (active). As to `CCOC(=O)N1CCN(C(=O)C2CCN(S(C)(=O)=O)CC2)CC1`, the activity change, negative = inhibition is -16.6% (inactive). Turning to `CCOC(=O)C1CCN(c2nc3c(S(=O)(=O)c4ccc(CC)cc4)nnn3c3ccc(Cl)cc23)CC1`, the activity change, negative = inhibition is 10.1% (inactive).

Turning to `O=C(Nc1nnc(-c2ccccc2F)s1)c1ccccc1F`, the activity change, negative = inhibition is 85% (inactive). The same measure for `COc1cc(C2C(C(=O)OCCC#N)=C(C)NC3=C2S(=O)(=O)c2ccccc23)cc(OC)c1OC` (stereo not drawn): 2.51% (inactive); for `O=C(NNS(=O)(=O)c1ccc(Cl)cc1)C1CCN(Cc2ccccc2)CC1`: 14.7% (inactive). For the compound `O=C(Nc1ccc(N2CCN(C(=O)c3ccccc3)CC2)c(Cl)c1)c1ncn[nH]1`, the activity change, negative = inhibition was -25.4% (inactive). Next, `NC(=O)c1ccc(NC(=O)COC(=O)c2c3c(nc4ccccc24)/C(=C\c2ccc4c(c2)OCO4)CCC3)cc1`: -90.6% (active).

On to `CCOC(=O)c1c(SCC(=O)Nc2cccc(C)c2C)nc(=O)[nH]c1C`, for which the activity change, negative = inhibition is -0.768% (inactive).

In the case of `CCN(CC)c1ccc2oc(=O)c(C)nc2c1`, the activity change, negative = inhibition was -70.4% (active). Turning to `CCn1cc(C(=O)NCc2ccccc2)c(=O)c2cc(S(=O)(=O)N3CCCCC3)ccc21`, the activity change, negative = inhibition was 1.38% (inactive). Next, `CSCCC(NC(=O)c1ccco1)C(=O)Nc1cc(C)ccn1` (stereo not drawn): 47.1% (inactive).

Take `O=C(NC(Cc1ccccc1)C(=O)O)/C(=C\c1ccccc1)NC(=O)c1ccco1` (stereo not drawn): the activity change, negative = inhibition was 54.3% (inactive). Take `COC(=O)c1scc(-c2ccccc2)c1S(=O)(=O)Nc1ccccc1`: the activity change, negative = inhibition is -65.6% (active). The same measure for `Cc1c(NC(=O)C(C)Oc2cccc(Cl)c2)c(=O)n(-c2ccccc2)n1C` (stereo not drawn): -25% (inactive). The same measure for `CC(C)N1C(=O)N(c2ccccc2)C(C)(O)CC1(C)C` (stereo not drawn): -26.6% (inactive). Next, `C=CCC1(CC=C)CCCN1C(=O)c1cc(COc2ccc(-n3cncn3)cc2)on1`: -87.7% (active); `CCC(=O)Nc1nc2ccccc2n1Cc1ccccc1C`: -81.6% (active); `O=C(NCC(c1ccc2c(c1)OCO2)N1CCN(c2ccccc2)CC1)C(=O)Nc1ccccc1F` (stereo not drawn): 9.73% (inactive). `CC(NC(=O)CCc1cn(Cc2ccccc2Cl)c2ccccc12)c1ccccc1` (stereo not drawn): the activity change, negative = inhibition is -11.3% (inactive). Consider `CCOc1ccc(N(CC)S(=O)(=O)N2CCCC(C(=O)NCc3ccc(SC)cc3)C2)cc1` (stereo not drawn), for which the activity change, negative = inhibition was -31% (inactive).

Consider `O=C(Nc1cccc(C(F)(F)F)c1)c1ccc(N2CCNCC2)c([N+](=O)[O-])c1`, for which the activity change, negative = inhibition was -65.3% (active). The same measure for `COc1cccc(C(NC(C)=O)c2nc(-c3ccccc3OC)cs2)c1` (stereo not drawn): 28.9% (inactive). The same measure for `N/C(=N\OC(=O)CCc1ccccc1)c1ccc(Cl)cc1`: 10.6% (inactive); for `O=C(O)c1cc2c(cc1NC(=O)c1c(F)cccc1Cl)OCCCO2`: -29.4% (inactive); for `COc1ccc(S(=O)(=O)NCC(c2ccc(N(C)C)cc2)N2CCCC2)cc1` (stereo not drawn): -4.35% (inactive). With `Cc1cccc(N2CCN(C(=O)c3cnc(N4CCCC4)nc3C)CC2)c1C`, the activity change, negative = inhibition is -23.5% (inactive).

In the case of `CC(O)(c1cccc(F)c1)c1nc(-c2ccc3c(c2)OCO3)cs1` (stereo not drawn), the activity change, negative = inhibition is -11.8% (inactive).

Turning to `Cc1nnc(NCc2ccccc2)c2c1nnn2Cc1ccc(F)cc1`, the activity change, negative = inhibition was -5.95% (inactive).

On to `Cc1cccc(N(CC(O)CN(C)C)S(=O)(=O)c2ccccc2)c1` (stereo not drawn), for which the activity change, negative = inhibition is -26.4% (inactive).

Turning to `COc1ccc(-c2ccc(=O)n(CC(=O)Nc3ccc(Br)cc3F)n2)cc1`, the activity change, negative = inhibition is -10.5% (inactive). As to `COc1cc2nc(SCc3ccc(F)cc3)n3nc(CCn4c(C)nc5ccccc54)nc3c2cc1OC`, the activity change, negative = inhibition is -1.21% (inactive). Next, `CCOC(=O)c1ccc2c(c1)N(Cc1cccc(OC)c1)C(=O)c1ccccc1S2(=O)=O`: 41.8% (inactive). Next, `CCCC1=Nc2cc(C(=O)NCc3ccco3)ccc2Sc2ccccc21`: -69.1% (active).

For `CCOc1ccc2ccccc2c1/C=N/NC(=O)c1c(C)cc(C)[nH]c1=O`, the activity change, negative = inhibition was -32.4% (inactive).

In the case of `O=C1CC(c2ccc(F)cc2F)c2cc3c(cc2N1)OCO3` (stereo not drawn), the activity change, negative = inhibition was -1.6% (inactive).

Consider `COc1cc2c(cc1NC(=O)CN1CCN(S(=O)(=O)c3ccc(F)cc3)CC1)oc1ccccc12`, for which the activity change, negative = inhibition is 63.3% (inactive). The same measure for `CCOC(=O)c1ccc(NC2=CC(c3ccc(OCC)cc3)N(c3ccc(C(=O)OCC)cc3)C2=O)cc1` (stereo not drawn): 18.7% (inactive).
